The structures appear in SMILES notation. The campaign covered roughly 290,000 compounds. About 890 (0.31%) were called active. Rule as the data show it: active = inhibition mostly above about 52% (no sharp cut-off); inactive = mostly below about 76%. Only a selection was taken, and actives are over-represented in it overall.

This experiment can be described thus: cell-free HIV fusion peptide-binding blockers – biochemical, uHTS, fluorescence dequenching, primary screen (AID 1986). The conditions noted are these: 30 min, stronger effect = higher value.
Setting [1] is: measured here: repeat confirmation average inhibition, at 18.6 µM.

Broadly, the inhibition is the change of the read-out against control, counted positive when it falls. In the case of `Cc1c(C)n(Cc2ccc(F)cc2)c2ccc(C(=O)NCCN3CCOCC3)cc12`, the inhibition (at 20 µM) was -1.7% (inactive). `CC(C)c1ccc(N(CC(=O)NCc2ccc(F)cc2)C(=O)c2csnn2)cc1`: the inhibition (at 20 µM) is -1.1% (inactive). The same measure, in the same setting: in the case of `CCOC(=O)C1CCN(C(=O)Nc2ccc3nc(C)c(C)nc3c2)CC1` it was 0.1% (inactive). As to `Cn1cccc1/C=C1\CC(C(C)(C)C)C/C(=C\c2cccn2C)C1=O` (stereo not drawn), the inhibition (at 20 µM) was 2.7% (inactive). As to `CCOc1ccc2nc(NC(=O)CSc3ccc(Cl)cc3)sc2c1`, the inhibition (at 20 µM) was -1.6% (inactive). On to `CCOc1ccc(-n2cnnn2)cc1S(=O)(=O)NC1CC1`, for which, for the setting “at 20 µM”, the inhibition is 0.2% (inactive). On to `N/C(=N\NC(=O)c1cccs1)c1cc2ccccc2oc1=O`, for which, under “at 20 µM”, the inhibition is 1.8% (inactive).

`Cc1ccc(S(=O)(=O)NC(=O)c2ccc(-c3ccc(-c4ccccc4)cc3)o2)c(C)c1`: where the note is “at 20 µM”, the inhibition is 52.6% (active). On to `Cc1ccccc1-n1cc(CNCc2c(C(=O)N(C)C)nc3ccc(Cl)cn23)cn1`, for which the inhibition (at 20 µM) was -1.3% (inactive).

With `CC(C)CC(C(=O)Nc1oc(-c2ccco2)c(-c2ccco2)c1C#N)N1C(=O)c2ccccc2C1=O` (stereo not drawn), the inhibition (at 20 µM) is -0.7% (inactive). On to `Nc1cc(=O)[nH]c(SCC(=O)N2N=C(c3ccc4ccccc4c3)CC2c2ccccc2)n1` (stereo not drawn), for which the inhibition (at 20 µM) is -0.7% (inactive).

`COc1ccccc1N1C(=N)S/C(=C\c2ccc(-c3ccccc3C(=O)O)o2)C1=O`: the inhibition (at 20 µM) is 54% (active). As to `Cc1ccc(-c2ccc(/C=N\NC(=O)c3cc4c(ccc5ccccc54)o3)o2)cc1[N+](=O)[O-]`, under “at 20 µM”, the inhibition was -1.4% (inactive).

`COc1cc(/C=C2\C(=N)N3N=CSC3=NC2=O)ccc1OS(=O)(=O)c1ccccc1`: for the setting “at 20 µM”, the inhibition was 10% (inactive). As for `Cc1ccc(C)c2[nH]c(=O)c(CN(Cc3nnnn3C3CCCCC3)CC3CCCO3)cc12` (stereo not drawn), under “at 20 µM”, the inhibition is -0.9% (inactive). Consider `Cc1cccc2cc(C(c3nnnn3Cc3ccc4c(c3)OCO4)N3CCCC3)c(=O)[nH]c12` (stereo not drawn), for which, where the note is “at 20 µM”, the inhibition is -1.7% (inactive). As for `CC(C)(Oc1ccc(Cl)cc1)C(=O)Nc1ccncc1`, the inhibition (at 20 µM) was -1.9% (inactive). With `CCN=C1S/C(=C\c2ccc(-c3cccc(C(=O)O)c3)o2)C(=O)N1CC`, the inhibition (at 20 µM) was 42% (inactive). Regarding `COc1cc(/C=C2/SC(=Nc3ccc(O)cc3)NC2=O)cc(OC)c1O`, the inhibition (at 20 µM) was -2.4% (inactive). Regarding `O=C1/C(=C/c2ccco2)Oc2c1ccc(O)c2CN1CCCCC1`, the inhibition (at 20 µM) was 58.1% (active). Consider `O=C1/C(=C\c2ccco2)SC(=S)N1Cc1ccccc1`, for which the inhibition by setting is: (at 20 µM) 66% (inactive); under setting [1], -1.7%. The matching figures for `O=C(CCN1C(=O)/C(=C/c2ccco2)SC1=S)Nc1ccc(O)cc1C(=O)O`: 52.5% (inactive) and 30.6%. Turning to `N#C/C(=C\c1ccc(N2CCCCC2)o1)C(N)=O`, the inhibition (at 20 µM) was 91.9% (active).

With `COc1ccc(CCNC(=O)C2CCC(=O)N(CC3CCCCC3)C2)cc1` (stereo not drawn), the inhibition (at 20 µM) is 0.4% (inactive). As to `Cc1ccc(/C=C/C2=Cc3c(sc(NC(=O)CSc4n[nH]c(N)n4)c3C#N)C(C)(C)C2)o1`, the inhibition (at 20 µM) was 149% (inactive). `N#C/C(=C/c1ccc(N2CCOCC2)o1)C(=O)NC1CCCCC1`: the inhibition (at 20 µM) was 80.5% (active). On the same count and under the same terms, in the case of `CCN1CC=C2C(C#N)=C(N)C(C#N)(C#N)C(c3cc(Cl)ccc3Cl)C2C1` (stereo not drawn) it was 2.6% (inactive); in that of `O=C1/C(=C\c2ccco2)SC(=S)N1c1ccccc1`, 41.6% (inactive). On to `Clc1ccccc1/C=N/NC1=Nc2cccc3cccc1c23`, for which the inhibition (at 20 µM) is 51.2% (active). `Cc1cc2c(cc1S(=O)(=O)N(C)Cc1ccccc1)OCC(=O)N2`: the inhibition (at 20 µM) is -2% (inactive). The same measure, in the same setting: in the case of `CCCCCC/C(C)=C1/SC(=S)NC1=O` it was 24.4% (inactive); in that of `COc1ccc(Nc2nc3ccccc3nc2NS(=O)(=O)c2cccs2)cc1`, 45.5% (inactive). On to `O=C(O)CCCCC1CCSS1` (stereo not drawn), for which the inhibition (at 20 µM) is 63.2% (active). With `COc1ccc(N=Cc2cc(Cc3ccccc3Cl)cc([N+](=O)[O-])c2O)cc1OC`, the inhibition is, setting by setting: (at 20 µM) 69.3% (inactive); under setting [1], 19.7%. `N#Cc1c(-c2ccccc2Cl)noc1/C=C/Nc1ccc(C(=O)O)cc1`: the inhibition by setting is: (at 20 µM) 53.5% (inactive); under setting [1], 3.7%. For `NC(=O)C1CCN(C(c2ccccc2Cl)c2nnnn2CC2CCCO2)CC1` (stereo not drawn), the inhibition (at 20 µM) is 1.1% (inactive). On to `CC(C(=O)O)N1C(=O)/C(=C/C=C/c2ccco2)SC1=S` (stereo not drawn), for which the inhibition (at 20 µM) is 88.9% (active). On to `CCC1=NN2C(=N)/C(=C\c3cccn3-c3ccc(C)cc3C)C(=O)N=C2S1`, for which, where the note is “at 20 µM”, the inhibition was 51% (active). On the same count and under the same terms, in the case of `COc1cc(/C=C(\C#N)c2nc3ccccc3[nH]2)cc(OC)c1O` it was 69.9% (active). On the same count and under the same terms, in the case of `O=[N+]([O-])c1nn(-c2ccc3c(c2)OCCO3)n(O)c1=NCc1ccccc1Cl` it was 1.5% (inactive); in that of `O=C(NC(=S)Nc1ccccc1[N+](=O)[O-])c1ccccc1`, -2.2% (inactive). As to `CC(C)CSC1=NSC2=NC(=O)/C(=C\c3ccccc3)C(=N)N12`, the inhibition (at 20 µM) is 46.5% (inactive). As for `Clc1ccc(-c2nnc(Sc3nc4ccccc4o3)c3ccccc23)cc1`, the inhibition (at 20 µM) is -0.2% (inactive). As for `CC(=O)Nc1ccc(NC(=O)CC2Nc3cccc4cccc(c34)NC2=O)cc1` (stereo not drawn), the inhibition is, setting by setting: (at 20 µM) 67.6% (inactive); under setting [1], -1.4%.

For `O=c1/c(=C\c2cccn2-c2ccccc2)sc2nc3ccccc3n12`, the inhibition (at 20 µM) was 3.1% (inactive). For the compound `CC(C)=C1C(=O)NN(c2ccc(F)c(Cl)c2)C1=O`, the inhibition (at 20 µM) is 32.6% (inactive). In the case of `COc1cc(/C=C2\C(=O)ON=C2c2ccccc2)cc(Cl)c1O`, the inhibition (at 20 µM) was 45.2% (inactive).

Take `O=C(N/N=C/c1ccncc1)c1cc(C2CC2)nc2ccccc12`: the inhibition (at 20 µM) was -0.8% (inactive).

The values are drawn from PubChem BioAssay AID1986 (Sanford-Burnham Center for Chemical Genomics, 2009).
